Test results: publication PMC4242493, “Sequence specificity incompletely defines the genome-wide occupancy of Myc”
In all, about 33,000 sequences were measured (“normalized occupancy”: median about 0.075, highest 2% from about 0.095 on). The sample holds the highest values, similar sequences and a random draw of the others, so the mix is not that of the screen.

The sequences below were run against MaxL homodimer (Homo sapiens, UniProt P61244 1-160) (assay: universal protein-binding microarray (PBM); PBS-based mixture, 10 nM His-tagged protein dimer, 2% milk, 200 ng/uL BSA, 50 ng/uL salmon testes DNA, 0.02% TX-100; detection with Alexa 488 anti-His antibody;; high values mean tight binding). Details: protein: recombinant; tags: C-terminal His-tag (pET21a); chain copies: 2; dsDNA, one strand shown.
Sequence of MaxL homodimer (P61244 whole entry): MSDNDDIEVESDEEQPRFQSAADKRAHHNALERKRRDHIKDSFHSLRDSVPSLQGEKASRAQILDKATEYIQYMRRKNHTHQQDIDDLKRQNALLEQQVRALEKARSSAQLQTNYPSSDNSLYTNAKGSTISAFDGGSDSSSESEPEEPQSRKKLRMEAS
Outline: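 His-tagged protein dimer at 10 nM was bound to Agilent 4 x 44 K 'all 10-mer' universal arrays and detected with 10 ng/μL fluorophore-conjugated anti-His antibody on a GenePix 4400A, giving an intensity per 8-mer. Binding occupancy normalises each intensity to the top-ranked one.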
AGTGTTAA was tested, and the binding signal was 0.0742 normalized occupancy.
In the case of CTTTGACC, the binding signal is reported as 0.0868 normalized occupancy.
In the case of AGACGTGA, the binding signal is reported as 0.0821 normalized occupancy.
Work on AGTATGTC yielded a binding signal of 0.0803 normalized occupancy.
AGTGTGTG gave a binding signal of 0.0828 normalized occupancy.
AATGCGAG was tested, and the binding signal was 0.0746 normalized occupancy.
In the case of ATGTGAAT, the binding signal is reported as 0.0967 normalized occupancy.
GCATGTTA gave a binding signal of 0.0976 normalized occupancy.
AGCAGACA was tested, and the binding signal was 0.0774 normalized occupancy.
CAACGTGC gave a binding signal of 0.122 normalized occupancy.
For GATCACCC, the binding signal was 0.0786 normalized occupancy.
With ACACGTTA the binding signal was 0.118 normalized occupancy.
AACCACAC showed a binding signal of 0.0854 normalized occupancy.
CCATGATC was tested, and the binding signal was 0.0848 normalized occupancy.
ATCTGATG gave a binding signal of 0.0779 normalized occupancy.
For GGCGTGGA, the binding signal was 0.0968 normalized occupancy.
Sequence AAACGCGA has a binding signal of 0.0771 normalized occupancy.
AATCACGT showed a binding signal of 0.099 normalized occupancy.
With ATTCACCG the binding signal was 0.0732 normalized occupancy.
In the case of GCGTTCAC, the binding signal is reported as 0.0758 normalized occupancy.
For ATGTGAAG, the binding signal was 0.0891 normalized occupancy.
Sequence GCGTGACC has a binding signal of 0.103 normalized occupancy.
In the case of GAACCAAC, the binding signal is reported as 0.0752 normalized occupancy.
With ACCCCCCA the binding signal was 0.0865 normalized occupancy.
CACATGCC showed a binding signal of 0.134 normalized occupancy.
With AAACGTGG the binding signal was 0.123 normalized occupancy.
For GTGTGTTA, the binding signal was 0.0835 normalized occupancy.
AGCATGAT was tested, and the binding signal was 0.107 normalized occupancy.
Work on CGAATAGA yielded a binding signal of 0.0736 normalized occupancy.
Sequence GGATGCGA has a binding signal of 0.0783 normalized occupancy.
Work on CTCTATGA yielded a binding signal of 0.0732 normalized occupancy.
Sequence ATTAGCGG has a binding signal of 0.0719 normalized occupancy.
CTCGTGAA showed a binding signal of 0.0894 normalized occupancy.
AAATGCGA gave a binding signal of 0.0758 normalized occupancy.
ACCACACA showed a binding signal of 0.085 normalized occupancy.
For AGTGTGAC, the binding signal was 0.089 normalized occupancy.
Sequence GACGTGGC has a binding signal of 0.0846 normalized occupancy.
CATGCAGA was tested, and the binding signal was 0.0959 normalized occupancy.
CGACCTCG gave a binding signal of 0.0723 normalized occupancy.
With CATTTGAG the binding signal was 0.0913 normalized occupancy.
In the case of CACGTTAG, the binding signal is reported as 0.105 normalized occupancy.
Sequence ATTTATGC has a binding signal of 0.0838 normalized occupancy.
For AGGTGCAC, the binding signal was 0.0767 normalized occupancy.
With AACGCGCG the binding signal was 0.0803 normalized occupancy.
With CCCATACG the binding signal was 0.0864 normalized occupancy.
Work on ATAGACCC yielded a binding signal of 0.0762 normalized occupancy.
With GACACCCA the binding signal was 0.0749 normalized occupancy.
For ACACGATG, the binding signal was 0.0969 normalized occupancy.
For AAGCATGG, the binding signal was 0.11 normalized occupancy.
AGCGTATG showed a binding signal of 0.0754 normalized occupancy.
Sequence CTTGAGTC has a binding signal of 0.0726 normalized occupancy.
CTCTCCAC was tested, and the binding signal was 0.0859 normalized occupancy.
AAAACGAG gave a binding signal of 0.0747 normalized occupancy.
For AGCGCGTG, the binding signal was 0.117 normalized occupancy.
With CTCCACGA the binding signal was 0.0817 normalized occupancy.
GAGTGATA showed a binding signal of 0.0802 normalized occupancy.
Work on AATGAGGC yielded a binding signal of 0.0776 normalized occupancy.
Sequence CTATAGGA has a binding signal of 0.0753 normalized occupancy.
TCTCACAA showed a binding signal of 0.0786 normalized occupancy.
For TCTTCGCA, the binding signal was 0.0796 normalized occupancy.
Work on GACCTTAC yielded a binding signal of 0.0765 normalized occupancy.
Sequence CCGTGGAC has a binding signal of 0.0739 normalized occupancy.
Sequence ACGTTCGA has a binding signal of 0.0752 normalized occupancy.
ACACGTTC gave a binding signal of 0.102 normalized occupancy.
Sequence TTACTAAA has a binding signal of 0.0728 normalized occupancy.
For CAAGCGTG, the binding signal was 0.104 normalized occupancy.
Work on CCGAATGA yielded a binding signal of 0.0745 normalized occupancy.
GTGAATAA gave a binding signal of 0.0848 normalized occupancy.
With GTGTGCTA the binding signal was 0.0884 normalized occupancy.
ACGCGTCA gave a binding signal of 0.0796 normalized occupancy.
GAAATAGC gave a binding signal of 0.0789 normalized occupancy.
With CGTGCGTC the binding signal was 0.0896 normalized occupancy.
Sequence GATGCTAA has a binding signal of 0.0749 normalized occupancy.
CATGACCG gave a binding signal of 0.0795 normalized occupancy.
CACGCACA was tested, and the binding signal was 0.0923 normalized occupancy.
For ACTAACAT, the binding signal was 0.0807 normalized occupancy.
ACATGTTG was tested, and the binding signal was 0.11 normalized occupancy.
CCGCACGG showed a binding signal of 0.0742 normalized occupancy.
Work on AACGCTAC yielded a binding signal of 0.0825 normalized occupancy.
In the case of CATGGCTA, the binding signal is reported as 0.0864 normalized occupancy.
TAGGAAAA gave a binding signal of 0.0729 normalized occupancy.
Sequence ATGCATAG has a binding signal of 0.0814 normalized occupancy.
CTGAATAC was tested, and the binding signal was 0.0791 normalized occupancy.
ACCCCATC was tested, and the binding signal was 0.0823 normalized occupancy.
With GCATGGGA the binding signal was 0.0967 normalized occupancy.
With CCTAGTGC the binding signal was 0.0733 normalized occupancy.
Sequence CCTCATGA has a binding signal of 0.0951 normalized occupancy.
TTCAAGAA gave a binding signal of 0.0738 normalized occupancy.
Work on GCAGGTAA yielded a binding signal of 0.0753 normalized occupancy.
Sequence AGAGCGAG has a binding signal of 0.0719 normalized occupancy.
With CAATTATG the binding signal was 0.0802 normalized occupancy.
For ACGTGTTG, the binding signal was 0.109 normalized occupancy.
Sequence CACGTTAA has a binding signal of 0.0921 normalized occupancy.
For ACCGTGCC, the binding signal was 0.0756 normalized occupancy.
Work on CACGCAGC yielded a binding signal of 0.085 normalized occupancy.
CCCATGAC showed a binding signal of 0.0853 normalized occupancy.
ATACAACA showed a binding signal of 0.0788 normalized occupancy.
Work on CGTGCGCA yielded a binding signal of 0.0967 normalized occupancy.
With GACACTTA the binding signal was 0.0771 normalized occupancy.
AAATGCAG showed a binding signal of 0.0778 normalized occupancy.
Work on GAGCACGC yielded a binding signal of 0.094 normalized occupancy.
Sequence AGTAGTAA has a binding signal of 0.0731 normalized occupancy.
AATGTACA gave a binding signal of 0.0818 normalized occupancy.
With TCATGGGA the binding signal was 0.0807 normalized occupancy.
Work on ATGACTTG yielded a binding signal of 0.0818 normalized occupancy.
TAACGTGA was tested, and the binding signal was 0.0935 normalized occupancy.
In the case of ACCATTGC, the binding signal is reported as 0.0746 normalized occupancy.
ATTGAAAT was tested, and the binding signal was 0.0772 normalized occupancy.
With CACACGAG the binding signal was 0.0978 normalized occupancy.
For AACATACC, the binding signal was 0.086 normalized occupancy.
For TCGCACGA, the binding signal was 0.0806 normalized occupancy.
Sequence AATGCGTC has a binding signal of 0.0736 normalized occupancy.
Work on ACCATATA yielded a binding signal of 0.0814 normalized occupancy.
In the case of ATATGATC, the binding signal is reported as 0.0857 normalized occupancy.
In the case of ATCATGTG, the binding signal is reported as 0.137 normalized occupancy.
GATCACGC was tested, and the binding signal was 0.0977 normalized occupancy.
AAGAGGGC gave a binding signal of 0.0738 normalized occupancy.
With GACAGAGA the binding signal was 0.0724 normalized occupancy.
In the case of ACATGCAG, the binding signal is reported as 0.097 normalized occupancy.
CTCCTTCC showed a binding signal of 0.081 normalized occupancy.
With CGCCCCCC the binding signal was 0.0791 normalized occupancy.
Work on CTACCCGA yielded a binding signal of 0.0741 normalized occupancy.
In the case of AAACGACC, the binding signal is reported as 0.0727 normalized occupancy.
CCGTGTTC was tested, and the binding signal was 0.0725 normalized occupancy.
CATGAGTA gave a binding signal of 0.0969 normalized occupancy.
In the case of GTACGTTA, the binding signal is reported as 0.0781 normalized occupancy.
Work on GGAGAAGA yielded a binding signal of 0.0765 normalized occupancy.
In the case of CACGTTCC, the binding signal is reported as 0.096 normalized occupancy.
AGAATGTC was tested, and the binding signal was 0.0744 normalized occupancy.
CGTGTGGC was tested, and the binding signal was 0.0953 normalized occupancy.
In the case of ATGAGGGC, the binding signal is reported as 0.0956 normalized occupancy.
With AGCACGAT the binding signal was 0.0857 normalized occupancy.
CGGATGCC gave a binding signal of 0.0725 normalized occupancy.
Sequence ACGCTGAC has a binding signal of 0.0735 normalized occupancy.
Work on CACGAGCC yielded a binding signal of 0.0812 normalized occupancy.
Sequence CGGTAGCA has a binding signal of 0.0827 normalized occupancy.
Sequence ATGAGGGA has a binding signal of 0.0908 normalized occupancy.
CCCACACA gave a binding signal of 0.0838 normalized occupancy.
For GGCCAACC, the binding signal was 0.0741 normalized occupancy.
AGGCATTG gave a binding signal of 0.0775 normalized occupancy.
Work on CACCCATG yielded a binding signal of 0.1 normalized occupancy.
ACCTCGTG showed a binding signal of 0.156 normalized occupancy.
CCCATGAA was tested, and the binding signal was 0.0827 normalized occupancy.
Sequence GTTACGTA has a binding signal of 0.0751 normalized occupancy.
With AACGCATG the binding signal was 0.121 normalized occupancy.
ATGTGCGA showed a binding signal of 0.0863 normalized occupancy.
In the case of CTTACTAA, the binding signal is reported as 0.0721 normalized occupancy.
AAAACGAT showed a binding signal of 0.0742 normalized occupancy.
For AGACGTTC, the binding signal was 0.0744 normalized occupancy.
For ACACATAC, the binding signal was 0.0823 normalized occupancy.
Sequence AACATATA has a binding signal of 0.0841 normalized occupancy.
ACATGCCA was tested, and the binding signal was 0.0967 normalized occupancy.
With ACACCTGA the binding signal was 0.0871 normalized occupancy.
CATGCCCG gave a binding signal of 0.0842 normalized occupancy.
In the case of AAAATTAG, the binding signal is reported as 0.0735 normalized occupancy.
GTGCGTGA showed a binding signal of 0.0887 normalized occupancy.
With ACCGCATG the binding signal was 0.146 normalized occupancy.
For CGGTGGAA, the binding signal was 0.0725 normalized occupancy.
AAACAGTA gave a binding signal of 0.0764 normalized occupancy.
AGACAGAA showed a binding signal of 0.0751 normalized occupancy.
Sequence GATGCCCA has a binding signal of 0.0798 normalized occupancy.
Work on GGGTGGTA yielded a binding signal of 0.0821 normalized occupancy.
AACGCTTC showed a binding signal of 0.0768 normalized occupancy.
GACATGAA was tested, and the binding signal was 0.0775 normalized occupancy.
AACTGTAC was tested, and the binding signal was 0.0732 normalized occupancy.
CACCTGGC showed a binding signal of 0.103 normalized occupancy.
In the case of GGCATTAC, the binding signal is reported as 0.0758 normalized occupancy.
ACGGTGGC showed a binding signal of 0.079 normalized occupancy.
ATCCACAG was tested, and the binding signal was 0.078 normalized occupancy.
With AATGCAAC the binding signal was 0.0776 normalized occupancy.
ACTATGCG was tested, and the binding signal was 0.0817 normalized occupancy.
Sequence GTCAGCAC has a binding signal of 0.0806 normalized occupancy.
